# Inconclusive results are not listed. The source made the active and inactive calls. Calls follow the shape of the full dose curve.
# Assay: qHTS assay to identify small molecule antagonists of the sonic hedgehog signaling (Shh) pathway (AID 1259369); also: nearly all actives have a fitted effect of over 45% in size
# Details: NIH/3T3 Gli1-Luc reporter, Shh antagonist, luminescence 24 h; series mostly up to 92.4 µM; activity change, negative = inhibition: at the top concentration
# Description: U.S. Tox21 Program National Center for Advancing Translational Sciences [NCATS] NIH Chemical Genomics Center [NCGC] U.S. Environmental Protection Agency [EPA] National Institutes of Environmental Health Sciences [NIEHS] National Toxicology Program [NTP] U.S. Food and Drug Administration [FDA] Tox21 Assay Overview: The sonic hedgehog (Shh) pathway is essential for normal embryonic development. Dysregulation of the Shh pathway can cause severe developmental defects in organs. Therefore chemicals that interfere with the pathway are potential developmental toxicants. A cell line designated 3T3Gli1-Luc (DMB/OARSA/CFSAN/FDA, Laurel, MD), a NIH/3T3 derived clone containing stably integrated Gli1-Luc reporter is used to detect chemical interference of the Shh pathway, by changes in the expression of the firefly Luc gene under the control of the Gli1 transcriptional response element. This cell line was used to screen Tox21 libraries for identifying and prioritizing the potential developmental toxicants that interfere Shh pathway. Conditioned medium-stimulated mode was used to screen for chemicals inhibiting Shh signaling.
# Tox21 Assay Protocol Summary: 3T3 Gli1-Luc cells were dispensed at 2,000 per well in 5uL of culture medium into white solid bottom 1536-well plates (Greiner Bio-One, Monroe, NC) using a Multidrop Combi (Thermo Scientific, Waltham, MA) dispenser. The assay plates were incubated at 37 C and 5% CO2 for 4hr, and then 23nL of compounds dissolved in DMSO and positive control were transferred using a Pintool station (Wako, San Diego, CA). The compound transfer was followed by the addition of 1ul conditioned medium or assay buffer using two separate tips of Flying Reagent Dispenser (FRD, Aurora Discovery, San Diego, CA). The assay plates were incubated at 37C and 5% CO2 for 24hr. For luciferase read, 4uL of Amplite Luciferase reporter gene assay reagent (AAT Bioquest, Inc. Sunnyvale, CA) was added to each well of the assay plates using FRD and incubated at room temperature for 30min. The luminescence signal was measured using a ViewLux plate reader (Perkin Elmer, Shelton, CT).
# % is scaled to controls: 0 for no effect and ±100 for the full control effect; potency is read from the fitted curve at half-maximal effect.
SMILES,"activity change, negative = inhibition",Potency
O=S(=O)(O)c1ccc(Nc2nc(Nc3ccc(/C=C/c4ccc(Nc5nc(Nc6ccc(S(=O)(=O)O)cc6)nc(N(CCO)CCO)n5)cc4S(=O)(=O)O)c(S(=O)(=O)O)c3)nc(N(CCO)CCO)n2)cc1,-8.21% [at 42.5 µM] (inactive),–
Cc1ccc(O)c(N)c1,–,8.64 µM (active)
CN(C)[C@@H](CCOc1cccc2ccccc12)c1ccccc1,–,29.8 µM (active)
O=C(Oc1ccccc1)Oc1ccccc1,-6.18% (inactive),–
CC(=O)OCC=C(C)C,3.39% [at 42.5 µM] (inactive),–
CC(=O)CC(=O)Nc1ccc(S(=O)(=O)O)cc1,25.8% (inactive),–
Fc1ccc(C(c2ccc(F)cc2)N2CCNCC2)cc1,–,2.98 µM (active)
COC(C)=O,-1.34% (inactive),–
O=S(=O)(O)c1ccccc1/C=C/c1ccc(-c2ccc(/C=C/c3ccccc3S(=O)(=O)O)cc2)cc1,10.5% (inactive),–
CCCCOC(=O)CC,32.4% (inactive),–
CCCCCCCCCCOC(=O)c1ccccc1C(=O)OCCCCCCCC,8.46% (inactive),–
Cc1cc(-n2nc3ccc(Cl)cc3n2)c(O)c(C(C)(C)C)c1,27.4% [at 42.5 µM] (inactive),–
CCCCCc1ccc(Cl)cc1,-0.2% (inactive),–
C[C@@H](O)[C@H](N)C(=O)O,10.6% [at 19 µM] (inactive),–
O=c1[nH]c(=O)n([C@H]2C[C@H](O)[C@@H](CO)O2)cc1F,7.5% [at 42.5 µM] (inactive),–
Cc1ccc(N/N=c2\c(=O)cc/c(=N\Nc3ccc(S(=O)(=O)O)cc3)c2=O)c(C)c1,-5.86% (inactive),–
O=C(O)[C@H](O)[C@@H](O)[C@H](O[C@@H]1O[C@H](CO)[C@H](O)[C@H](O)[C@H]1O)[C@H](O)CO,40.5% [at 42.5 µM] (inactive),–
CC[N+](CC)(CC)CCOC(=O)C(C1CCCC1)C1CCCC1,-26.7% [at 42.5 µM] (inactive),–
CCCCCCCCCCCCOCCOCCOCCOCCOCCOCCOCCOCCOCCO,–,7.5 µM (active)
COc1cc(/C=C/c2ccccc2)oc(=O)c1,-5.39% (inactive),–

SMILES,"activity change, negative = inhibition",Potency
CCC(CC)(CC(=O)Nc1cccc(/C=C/c2nc(C3CCC3)cs2)c1)C(=O)O,-9.97% [at 42.5 µM] (inactive),–
O=C1NC(=O)[C@@H]2CC=CC[C@H]12,-11.6% (inactive),–
Cc1nc2n(c(=O)c1CCN1CCC(c3noc4cc(F)ccc34)CC1)CCCC2,4.32% [at 42.5 µM] (inactive),–
CCOC(=O)Cn1cccc1-c1nc(-c2ccc(OC)cc2)c(-c2ccc(OC)cc2)s1,-23.7% [at 42.5 µM] (inactive),–
CC1(C)[C@@H](O)CC[C@]2(C)[C@H]3C(=O)C=C4[C@@H]5C[C@@](C)(C(=O)O)CC[C@]5(C)CC[C@@]4(C)[C@]3(C)CC[C@@H]12,15.8% (inactive),–
CC(C)(C)c1csc(-c2cc3cc(OCc4ccccc4CC(=O)O)ccc3o2)n1,-17.7% (inactive),–
CN(C)Cc1ccccc1O,0% (inactive),–
CN1CCC[C@@H]1CCO[C@](C)(c1ccccc1)c1ccc(Cl)cc1,–,26.6 µM (active)
COc1ccc(NC(=O)CC(C)=O)cc1,8.55% (inactive),–
CCC(C)[O-].CCC(C)[O-].CCOC(=O)/C=C(/C)[O-].[Al+3],-8.6% (inactive),–
Cc1ccc(C(C)C)cc2c(C)ccc1-2,1.92% [at 42.5 µM] (inactive),–
O=C1CCCCCCCCCCCCCCCO1,14.8% (inactive),–
Cc1c2ccccc2c(C)c2c1ccc1ccccc12,–,10.9 µM (active)
O=[N+]([O-])c1ccc(O)cc1C(F)(F)F,0% (inactive),–
Cc1cc(C(C#N)c2ccc(Cl)cc2)c(Cl)cc1NC(=O)c1cc(I)cc(I)c1O (stereo not given),–,26.6 µM (active)
CCCCCCCCCCC[C@@H](C[C@@H]1OC(=O)[C@H]1CCCCCC)OC(=O)[C@H](CC(C)C)NC=O,17.6% [at 42.5 µM] (inactive),–
CC(C)CCOC(=O)/C=C/c1ccccc1,5.09% (inactive),–
CCC(C)n1ncn(-c2ccc(N3CCN(c4ccc(OC[C@H]5CO[C@](Cn6cncn6)(c6ccc(Cl)cc6Cl)O5)cc4)CC3)cc2)c1=O (stereo not given in full),–,1.68 µM (active)
CC1(C)CC(O)CC(C)(C)N1,0.095% (inactive),–
CC1(C)CCC[C@]2(C)[C@H]3CCO[C@]3(C)CC[C@@H]12,0.963% (inactive),–
